The nature of assay [1]: Cell Viability - Jurkat (AID 426;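 active = dose-dependent loss of cell ATP signal giving a full or clear fitted curve, ranked by lower potency value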; also: potency is read from the fitted curve at half-maximal effect). Conditions: qHTS. The gist of the method:
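Jurkat (clone E6-1, human T-cell leukemia) cells, 5000/well in complete medium, were exposed to compound for 40 hr at 37 °C. Viability was read as intracellular ATP by CellTiter-Glo luminescence; AC50 came from Hill fits of concentration-response data.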
For orientation: In qHTS, concentration-response curves come from the screen itself.

The nature of assay [2]: Cell Viability - Hek293 (AID 427;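 active = compounds whose dose-response curve shows a full or clear partial loss of cell viability, called from curve shape rather than a numeric limit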;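 also: potency is read from the fitted curve at half-maximal effect; cells exposed to compound for 40 hours at 37 °C before reading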). The settings on record: qHTS. The gist of the method:
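HEK293 cells in complete medium were exposed to compound for 40 hr at 37 °C, then cellular ATP was read by CellTiter-Glo luminescence. Data were normalized to DMSO (basal) and 100 uM tamoxifen (100% inhibition), and AC50 came from Hill fits.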

Assay [3] can be described thus: Cell Viability - SH-SY5Y (AID 544).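 Also: 0% = DMSO alone and -100% = 100 µM tamoxifen; nearly all actives have a fitted effect of over 55% in size.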 The settings on record: SH-SY5Y neuroblastoma cell viability; viability change, negative = cytotoxic: at 92.2 µM (top of the series). A digest of the protocol:
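Human neuroblastoma SH-SY5Y cells (1500/well) in complete medium were exposed to compounds for 40 hr at 37 °C; intracellular ATP was then quantified by CellTiter-Glo luminescence after 20 min at room temperature. AC50 came from Hill-equation concentration-response fits.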

In assay [4] the target is Cytochrome P450 3A4 (Homo sapiens) (UniProt P08684). Briefly: qHTS Assay for Inhibitors and Substrates of Cytochrome P450 3A4 (AID 884). Also: % is scaled to controls: 0 for no effect and ±100 for the full control effect; nearly all actives have a fitted effect of over 50% in size. Conditions: recombinant CYP3A4, Luciferin-PPXE luminescence; series mostly up to 57.1 µM. The gist of the method:
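20 nM human CYP3A4 with 25 uM Luciferin-PPXE (at KM) in 200 mM KPO4, preincubated 10 min with compound; NADPH regeneration started a 60 min RT reaction. Luciferin detected by luminescence, normalized to 57 uM ketoconazole as full inhibition.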

Assay [5] is described as follows: MultiTox-Fluor Cytotoxicity Assay - LYMP1-002 - Dead Cells (AID 960).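 Also: 0% = DMSO and 100% = tetraoctylammonium bromide; nearly all actives have a fitted effect of over 60% in size.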 Conditions: LYMP1-002 lymphoblastoid cells, dead-cell protease fluorescence; series mostly up to 46.1 µM. The gist of the method:
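Human lymphoblastoid cells (LYMP1-002), 2500/well in complete medium, were exposed to compounds for 16 hr at 37 C. Dead-cell protease activity was read as bis-AAF-R110 fluorescence (Ex/Em 485/520), normalized to DMSO and 15 uM tetraoctylammonium bromide; AC50 from Hill fits.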

The nature of assay [6]: Cell Viability - LYMP2-005 (AID 967).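 Also: plate controls were DMSO only for no effect and 92 µM tetraoctylammonium bromide control for full effect.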 Conditions: LYMP2-005 lymphoblastoid cell viability; series mostly up to 92.2 µM. The gist of the method: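 LYMP2-005 human lymphoblastoid cells (2500/well) were treated with compounds for 24 h at 37 C. Intracellular ATP was then measured by CellTiter-Glo luminescence after 30 min at room temperature. AC50 values came from Hill-equation fits of qHTS concentration-response data.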

Assay [7] is described as follows: Cell Viability - LYMP2-019 (AID 973).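 Also: 0% = DMSO alone and full effect = 92 µM tetraoctylammonium bromide; nearly all actives have a fitted effect of over 55% in size.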 The settings on record: LYMP2-019 lymphoblastoid cell line viability; series mostly up to 92.2 µM. The gist of the method:
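Human lymphoblastoid cells were seeded at 2500 cells/well, preincubated 5 hr at 37 C, then exposed to compounds for 24 hr at 37 C in complete medium. Intracellular ATP was measured by CellTiter-Glo luminescence; AC50 from Hill fits.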

Assay [8] in a line: Cell Viability - LYMP2-010 (AID 981). Also: % is scaled to controls: 0 for no effect and ±100 for the full control effect; nearly all actives have a fitted effect of over 55% in size. The settings on record: LYMP2-010 lymphoblastoid cell viability, qHTS; series mostly up to 92.2 µM. A digest of the protocol:
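Human lymphoblastoid LYMP2-010 cells (2500/well) were preincubated 5 hr at 37 C, then exposed to compounds for 24 hr at 37 C in complete medium. Intracellular ATP was measured by CellTiter-Glo luminescence after 30 min at room temperature; AC50 from Hill-fitted concentration-response.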

A short description of assay [9]: Cell Viability - LYMP2-024 (AID 988).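 Also: plate controls were DMSO only for no effect and 92 µM tetraoctylammonium bromide for full effect; nearly all actives have a fitted effect of over 60% in size.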 The settings on record: LYMP2-024 lymphoblastoid cell viability; series mostly up to 92.2 µM. The gist of the method: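 Human lymphoblastoid cells (2500/well) in complete medium were preincubated 5 hr at 37 C, then exposed to compounds for 24 hr at 37 C. Intracellular ATP was read by CellTiter-Glo luminescence; AC50 from Hill-equation fits of concentration-response data.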

A short description of assay [10]: Cell Viability - LYMP2-026 (AID 989). Also: % is scaled to controls: 0 for no effect and ±100 for the full control effect; nearly all actives have a fitted effect of over 50% in size. The settings on record: LYMP2-026 lymphoblastoid cell viability, qHTS; series mostly up to 92.2 µM. The gist of the method:
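Human lymphoblastoid cells (2500/well) in complete medium were preincubated 5 hr at 37 C, then exposed to compounds for 24 hr at 37 C. Cellular ATP was read by CellTiter-Glo luminescence; AC50 from Hill-equation fits of concentration-response data.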

Assay [11] can be described thus: Cell Viability - LYMP1-002 - Assay at 40 hr (AID 994).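 Also: 0% = DMSO only and full inhibition = 92 µM tetraoctylammonium bromide; nearly all actives have a fitted effect of over 60% in size.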 Conditions: LYMP1-002 lymphoblastoid cell viability; series mostly up to 92.2 µM. A digest of the protocol: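 Human lymphoblastoid cells, 2500/well in complete medium, were preincubated 5 hr at 37 C, then exposed to compounds for 40 hr at 37 C. Intracellular ATP was read by CellTiter-Glo luminescence after 30 min at room temperature; AC50 from Hill-equation fits.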

The target in assay [12] is Peroxisome proliferator-activated receptor gamma (Homo sapiens) (UniProt P37231). The experiment in a line: qHTS assay for small molecule agonists of peroxisome proliferator-activated receptor gamma signaling (AID 588536; active = well fitted curve in the direction sought with a large enough effect in the signal ratio, with a control signal flat, not every such curve was filed as active; the % refers to the signal ratio;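 also: 0% = DMSO basal wells and 100% = rosiglitazone at 2 µM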). Conditions: HEK293 PPARg-UAS-bla, beta-lactamase ratio, 16 h, percent of rosiglitazone response, DMSO as zero; series mostly up to 76.7 µM. The gist of the method: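 GeneBLAzer PPAR-gamma-UAS-bla HEK293 cells in 1% charcoal/dextran-treated FBS medium were treated 16 h at 37 C with compounds. Beta-lactamase activity was read by CCF4 ratio (460/530 nm). Response was normalized to 2 uM rosiglitazone (100%) and DMSO, then Hill-fitted for EC50 and efficacy.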

The nature of assay [13]: qHTS assay for small molecule agonists of retinoid X receptor alpha signaling (AID 588544; calls by dose curve). The settings on record: HEK293T RXRa-UAS-bla, beta-lactamase reporter, 18 h; 530 nm emission.
In assay [14] the target is Retinoic acid receptor RXR-alpha (Homo sapiens) (UniProt P19793). The description is as above. The settings on record: HEK293T RXRa-UAS-bla, beta-lactamase reporter, 18 h; series mostly up to 76.7 µM.
Assay [15] deals with Thyroid hormone receptor beta (Homo sapiens) (UniProt P10828). Briefly: qHTS assay for small molecule agonists of thyroid hormone receptor beta signaling (AID 588545; calls by dose curve;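 also: 0% = DMSO only and 100% = 10 nM T3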). The settings on record: TR-UAS-bla GripTite HEK 293, beta-lactamase ratio, agonist mode, 18 h; series mostly up to 76.7 µM. The gist of the method:
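TR-UAS-bla GripTite HEK 293 cells (2500/well, medium with 2% charcoal/dextran FBS) were treated in agonist mode for 18 h at 37 C, titrated. Beta-lactamase was read by CCF4 ratio after 2 h; normalized to 10 nM T3 (100%) and DMSO, Hill-fitted for EC50 and efficacy.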

Assay [16] in a line: qHTS assay for small molecule antagonists of retinoid X receptor alpha signaling (AID 588546).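 Also: cells stimulated with 9-cis-retinoic acid as agonist; % is scaled to controls: 0 for no effect and ±100 for the full control effect.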 The settings on record: HEK293T RXRa-UAS-bla, beta-lactamase ratio, antagonist mode; measured here: W530 green channel, cytotoxicity proxy. The gist of the method:
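Beta-lactamase reporter inhibition, read as CCF4 fluorescence ratio (ex 405, em 460/530 nm) after 2 h at RT. HEK293T UAS-bla cells, 2500/well, were stimulated with 9-cis-RA at 500 or 100 nM final alongside test compound for 18 h at 37 C.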

Assay [17] addresses Tumor necrosis factor (Homo sapiens) (UniProt P01375). The experiment in a line: qHTS assay to identify small molecules that stimulate Tumor Necrosis Factor-alpha (TNF-alpha) secretion (AID 651757; active = well fitted curve in the direction sought with a large enough effect in the signal ratio; the % refers to the signal ratio; also: 0% is about no effect). Conditions: Human cells, HTRF 665/615 ratio; series mostly up to 92.2 µM. The gist of the method: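 THP-1 cells were exposed to compounds for 17 hrs at 37 C, after which secreted TNF-alpha was measured by homogeneous HTRF (TR-FRET) using cryptate- and XL665-labeled anti-TNF-alpha antibodies, read after 3 hr at room temperature.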

A short description of assay [18]: qHTS assay for small molecule antagonists of the retinoid-related orphan receptor gamma (ROR-gamma) signaling pathway - cell viability counter screen (AID 720652; active = well fitted curve in the direction sought with a large enough effect in the repeat runs; an effect the other way counts as inactive or inconclusive;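 also: CHO reporter cells with doxycycline-induced ROR-gamma expression; compound exposure lasted 16 hr before ATP read; % is scaled to controls: 0 for no effect and ±100 for the full control effect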). Conditions: RORgamma reporter cell line viability counter screen; series mostly up to 92.2 µM. The gist of the method:
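Counter screen in CHO cells carrying TET-inducible ROR-gamma and an ROR response element-luciferase reporter; cells plated 5 hr, compound pinned, doxycycline added, then 16 hr at 37 C. Viability read as intracellular ATP by CellTiter-Glo luminescence.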

Assay [19] has as its target Nuclear receptor subfamily 1 group I member 2 (Rattus norvegicus) (UniProt Q9R1A7). The experiment in a line: qHTS assay for small molecule activators of the rat pregnane X receptor (rPXR) signaling pathway (AID 651751; call rule not given here; also: 0% is about no effect). The settings on record: rPXR reporter cells, luciferase (One-Glo), 24 h.
Assay [20] can be described thus: Cell Viability - Mesenchymal (AID 546).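 Also: cells exposed to compound for 40 hours before reading; 0% = DMSO only and -100% = 100 µM tamoxifen.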 The settings on record: mesenchymal cells viability, qHTS; series mostly up to 91.7 µM. A digest of the protocol:
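Normal human renal glomerulus-derived kidney mesenchymal cells, 1000 per well in complete medium, were treated with compounds for 40 hr at 37 °C. Viability was read as intracellular ATP by CellTiter-Glo luminescence; AC50 values came from Hill-equation fits of qHTS concentration-response data.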

Here are results for seven compounds from PubChem BioAssay (NCATS).

Where “and” joins values, the source holds several entries; their conditions need not be identical. Equal values may be shown once. Results filed as inconclusive are left out. Calls of active or inactive are those of the source. Unless noted, calls follow the shape of the dose curve; as a rule, active = well fitted curve in the direction sought with a large enough effect; inconclusive = small, poorly fitted or top-dose-only effect, or another doubt; inactive = no such curve, though single readings can be large; an effect the other way counts as inactive or inconclusive.

Chain of Retinoic acid receptor RXR-alpha (Homo sapiens) (P19793 whole entry, looked up): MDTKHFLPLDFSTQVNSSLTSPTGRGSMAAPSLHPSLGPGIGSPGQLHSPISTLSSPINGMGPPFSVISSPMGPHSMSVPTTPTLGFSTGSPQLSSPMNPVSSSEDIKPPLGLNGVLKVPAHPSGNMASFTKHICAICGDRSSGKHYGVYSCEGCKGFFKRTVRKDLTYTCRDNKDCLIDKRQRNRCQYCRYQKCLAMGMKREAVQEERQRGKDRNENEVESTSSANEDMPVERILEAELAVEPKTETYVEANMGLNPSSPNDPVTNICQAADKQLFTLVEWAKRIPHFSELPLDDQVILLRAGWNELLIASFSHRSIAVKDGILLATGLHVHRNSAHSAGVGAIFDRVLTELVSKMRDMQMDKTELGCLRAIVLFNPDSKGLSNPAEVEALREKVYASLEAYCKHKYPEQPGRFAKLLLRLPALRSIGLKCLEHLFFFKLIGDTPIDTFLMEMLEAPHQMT
Chain of Tumor necrosis factor (Homo sapiens) (P01375 whole entry, looked up): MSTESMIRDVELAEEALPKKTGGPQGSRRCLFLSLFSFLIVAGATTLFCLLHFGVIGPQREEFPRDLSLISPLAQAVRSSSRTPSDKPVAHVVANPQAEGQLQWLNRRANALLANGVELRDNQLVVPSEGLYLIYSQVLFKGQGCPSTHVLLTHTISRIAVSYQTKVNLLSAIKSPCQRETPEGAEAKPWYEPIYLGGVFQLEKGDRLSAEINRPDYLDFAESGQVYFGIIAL
Chain of Cytochrome P450 3A4 (Homo sapiens) (P08684 whole entry, looked up): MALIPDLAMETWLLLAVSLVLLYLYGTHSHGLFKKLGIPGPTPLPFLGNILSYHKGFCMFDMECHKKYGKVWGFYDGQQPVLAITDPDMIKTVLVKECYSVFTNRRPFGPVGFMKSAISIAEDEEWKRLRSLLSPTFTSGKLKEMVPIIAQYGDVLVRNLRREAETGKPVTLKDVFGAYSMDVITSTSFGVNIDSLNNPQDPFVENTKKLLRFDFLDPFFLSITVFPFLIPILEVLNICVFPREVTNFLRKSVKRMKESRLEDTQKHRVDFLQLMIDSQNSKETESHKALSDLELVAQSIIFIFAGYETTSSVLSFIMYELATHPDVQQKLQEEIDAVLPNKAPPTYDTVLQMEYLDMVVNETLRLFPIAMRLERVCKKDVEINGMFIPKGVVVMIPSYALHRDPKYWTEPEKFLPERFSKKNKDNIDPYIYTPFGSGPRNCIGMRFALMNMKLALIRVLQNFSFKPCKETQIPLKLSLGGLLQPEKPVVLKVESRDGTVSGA
Chain of Peroxisome proliferator-activated receptor gamma (Homo sapiens) (P37231 whole entry, looked up): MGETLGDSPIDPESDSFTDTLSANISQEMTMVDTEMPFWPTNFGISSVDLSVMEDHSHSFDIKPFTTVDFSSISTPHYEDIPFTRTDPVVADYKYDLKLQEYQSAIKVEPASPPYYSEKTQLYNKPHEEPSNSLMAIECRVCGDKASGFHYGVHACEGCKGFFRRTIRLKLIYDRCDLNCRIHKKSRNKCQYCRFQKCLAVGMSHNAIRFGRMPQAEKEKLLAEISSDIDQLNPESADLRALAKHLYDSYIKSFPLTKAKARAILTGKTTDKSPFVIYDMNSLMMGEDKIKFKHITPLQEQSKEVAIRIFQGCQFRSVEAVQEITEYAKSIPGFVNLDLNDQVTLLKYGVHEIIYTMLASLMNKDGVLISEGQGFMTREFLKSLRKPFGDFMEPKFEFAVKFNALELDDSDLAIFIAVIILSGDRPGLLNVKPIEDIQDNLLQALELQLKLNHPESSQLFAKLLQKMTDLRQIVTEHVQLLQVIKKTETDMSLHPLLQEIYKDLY
Chain of Thyroid hormone receptor beta (Homo sapiens) (P10828 whole entry, looked up): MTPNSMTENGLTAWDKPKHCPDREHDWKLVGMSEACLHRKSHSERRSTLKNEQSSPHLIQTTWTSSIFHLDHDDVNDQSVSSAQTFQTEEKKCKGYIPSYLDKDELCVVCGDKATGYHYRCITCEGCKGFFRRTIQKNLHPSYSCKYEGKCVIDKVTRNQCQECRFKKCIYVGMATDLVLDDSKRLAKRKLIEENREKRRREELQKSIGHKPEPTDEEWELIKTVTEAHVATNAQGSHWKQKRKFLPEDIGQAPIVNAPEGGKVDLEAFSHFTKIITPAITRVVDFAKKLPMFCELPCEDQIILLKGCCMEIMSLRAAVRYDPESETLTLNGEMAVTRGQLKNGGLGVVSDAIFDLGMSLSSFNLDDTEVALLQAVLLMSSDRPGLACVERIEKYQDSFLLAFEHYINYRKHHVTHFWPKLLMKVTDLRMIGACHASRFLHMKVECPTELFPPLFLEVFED
Chain of Nuclear receptor subfamily 1 group I member 2 (Rattus norvegicus) (Q9R1A7 whole entry, looked up): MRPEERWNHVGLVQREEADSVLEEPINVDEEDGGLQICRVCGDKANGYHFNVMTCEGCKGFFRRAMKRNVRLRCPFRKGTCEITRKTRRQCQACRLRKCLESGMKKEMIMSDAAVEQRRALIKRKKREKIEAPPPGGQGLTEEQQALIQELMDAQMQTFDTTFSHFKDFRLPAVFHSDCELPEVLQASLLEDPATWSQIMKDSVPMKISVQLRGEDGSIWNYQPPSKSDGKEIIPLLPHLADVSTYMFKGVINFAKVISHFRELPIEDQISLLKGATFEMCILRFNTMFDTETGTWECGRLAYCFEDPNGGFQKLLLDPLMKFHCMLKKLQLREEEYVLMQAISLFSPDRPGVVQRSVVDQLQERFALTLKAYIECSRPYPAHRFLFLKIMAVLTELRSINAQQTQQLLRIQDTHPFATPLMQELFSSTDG

With `Clc1ccc(Cl)c(Cl)c1`, the Potency in assay [1] and in assay [2] was > 92 µM (inactive) throughout. For the same compound, the Potency result in [3], in assay [4], in [5], in assay [6], in assay [7] and in [8] was “inactive” throughout. Also, the Potency entry in assay [9], in assay [10], in [11], in assay [15] and in assay [18] was “inactive” in each case. Further, the outcome in assay [12], in assay [14] and in assay [17] was inactive. The max response in [13] is -7.44% and -24%; in assay [16], 10.3% and -7.29%; in assay [19], 1.05% (inactive) and -0.643% (inactive).
Take `ClCC(Cl)CCl`: the Potency in assay [1] and in assay [2] was > 92 µM (inactive) throughout. Also, the Potency result in assay [3], in assay [20], in [4], in [5], in [6] and in assay [7] was “inactive” throughout. Moreover, the Potency entry in assay [8], in assay [9], in [10], in [11], in assay [15] and in assay [18] was “inactive” each time. In addition, the max response in assay [13] is -14.4% and -17.5%; in [16] it was 0.286% and -10.8%; in [19], 8.27% (inactive) and 1.68% (inactive). Also, the call in [14] and in [17] was inactive.
For the compound `ClC(Cl)Br`, the Potency in assay [1] and in assay [2] was > 92 µM (inactive) each time. For the same compound, the Potency entry in [3], in assay [20], in [4], in [5], in assay [6] and in assay [7] was “inactive” throughout. Moreover, the Potency entry in assay [9], in assay [10], in assay [11], in assay [15] and in assay [18] was “inactive” in each case. Further, the result in assay [12], in assay [14] and in assay [17] was inactive. In addition, the values for the max response in assay [13], in assay [16] and in assay [19] were -4.86%, 1.73% and -4.5% (inactive), respectively.
Regarding `CC(Cl)(Cl)Cl`, the Potency in assay [1] and in assay [2] was > 92 µM (inactive) in each case. In addition, the Potency entry in assay [3], in assay [20], in assay [4], in assay [6], in assay [7] and in assay [8] was “inactive” each time. Further, the Potency result in [9], in assay [10], in [11], in [15] and in assay [18] was “inactive” each time. The result in assay [12], in [14] and in assay [17] was inactive. The max response is -3.95% and -14.6% in assay [13]; 0.916% and -3.55% in assay [16]; -1.71% (inactive) and -2.72% (inactive) in assay [19].
As for `COc1ccccc1N`, the Potency in [1] and in assay [2] was > 92 µM (inactive) throughout. In addition, the Potency result in assay [3], in assay [20], in assay [4], in [5], in assay [7] and in assay [8] was “inactive” throughout. The Potency entry in assay [9], in [10], in assay [11], in [15] and in assay [18] was “inactive” in each case. Moreover, the outcome in assay [12], in [14] and in [17] was inactive. Also, the max response was -8.71% in assay [13] and 20.9% (inactive) in assay [19].
For the compound `CCCCCCCCCCCCCl`, the Potency in assay [1] and in [2] was > 92 µM (inactive) throughout. For the same compound, the Potency result in assay [3], in [4], in assay [5], in [6], in assay [7] and in assay [8] was “inactive” throughout. Also, the Potency entry in assay [9], in [10], in assay [11], in [15] and in assay [18] was “inactive” each time. Besides, the result in assay [12], in assay [14] and in assay [17] was inactive. Further, the max response in [13] is -9.69%; in [16], -8.5%; in [19], 3.36% (inactive).
In the case of `CCCCCOC(=O)c1ccccc1C(=O)OCCCCC`, the Potency in assay [1] and in assay [2] was > 92 µM (inactive) each time. For the same compound, the Potency result in [3], in assay [20], in assay [6], in [7], in assay [9] and in [10] was “inactive” throughout. Also, the Potency result in assay [11], in [15] and in assay [18] was “inactive” throughout. The result in assay [12], in assay [14] and in [17] was inactive. Besides, the max response in assay [13] was -10.9% and 3.25%; in assay [16] it was -5.52%; in [19], 4.64% (inactive) and 1.43% (inactive).
